HepG2 tox: counter-screen for TGF-b inhibitors: cytotoxicity in HepG2 cells; 410,000 compounds, 0.76% hits; AID 588856; Potency, µM (doses to about 46.1 µM), for inactives: top-dose activity change, negative = cytotoxicity, usual class: cytotoxic; HepG2 CAGA-GFP viability, ATP luminescence, 18 h
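HepG2 CAGA-GFP cells (1000/well, DMEM with 1% FBS) received compound, then TGF-beta at 500 pg/mL final, and were incubated 18 hours at 37 degrees C. Viability was read by CellTiter-Glo luminescence. Media-only wells were set as complete cell-killing and DMSO as no toxicity.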
KB-V1 cytotox: kills drug-selected multidrug resistant KB-V1 cells; KB-V1 MDR cells viability, CellTiter-Glo, 72 h; Potency, µM (highest dose often 46.1 µM), most hits filed as cytotoxic; 400,000 compounds, 3.4% hits; AID 1347076; further: on the % scale 0 is the no-effect control and ±100 the full control effect; nearly all actives have a fitted effect of over 60% in size
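Cells of the MDR subline KB-V1 are plated, dosed with compound at multiple concentrations, and incubated 72 h at 37 degrees C; CellTiter-Glo is then added and luminescence read after 10 min.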
ATXN2 expr inh: inhibitors of ATXN2 expression | HEK-293 ATXN2-luciferase reporter, luminescence, 24 h | Potency, µM (highest dose often 57 µM), without a hit: at the top dose activity change, negative = inhibition, hits mostly inhibitors | 360,000 compounds, 0.72% hits; further: on the % scale 0 is the no-effect control and ±100 the full control effect; nearly all actives have a fitted effect of over 55% in size
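qHTS (up to 57 uM final) was run with 24 h compound exposure of reporter cells at 37 °C. Each well was multiplexed: SteadyGlo luminescence measured ATXN2-luciferase expression after a fluorogenic Gly-Phe-AFC viability readout (25 uM final).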
ATXN viability: cell viability loss in ATXN counter-screen | S2 cells (HEK-293 line with an ATXN2-luciferase reporter) viability, CellTiter-Fluor protease fluorescence, 24 h | Potency, µM (titrated, usually from 56.7 µM), most hits filed as cytotoxic | 400,000 compounds, 0.49% hits; further: nearly all actives have a fitted effect of over 40% in size
KB-3-1 tox: kills parental KB-3-1 adenocarcinoma cells. KB-3-1 viability, CellTiter-Glo ATP luminescence, 72 h. Potency, µM (series often up to 46.1 µM), actives largely listed as cytotoxic. 400,000 compounds, 1.4% hits. AID 1347075; further: on the % scale 0 is the no-effect control and ±100 the full control effect; nearly all actives have a fitted effect of over 60% in size
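Cytotoxicity measured as CellTiter-Glo luminescence after 72 h at 37 C. Compound titrations were pinned onto drug-naive KB-3-1 parental adenocarcinoma cells grown in DMEM with 10% FBS, and normalized data fitted to concentration-response curves.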
TGFb inhibitor: TGF-b pathway inhibition; HepG2 CAGA-GFP TGF-b/SMAD3 reporter, GFP fluorescence, 18 h; TGF-beta stimulated, 500 pg/mL final; Potency, µM (doses to about 46.1 µM), without a hit: top-dose activity, negative = inhibition, usual class: inhibitors; 410,000 compounds, 1.2% hits; AID 588855; further: on the % scale 0 is the no-effect control and ±100 the full control effect; nearly all actives have a fitted effect of over 65% in size
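Inhibition of TGF-beta-driven CAGA-GFP reporter expression in HEPG2 cells is measured by cellular GFP fluorescence after 18 h stimulation with 500 pg/mL recombinant TGF-beta in 1% FBS medium at 37 degrees C.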
* hit, by the source's call; i = inactive; ? = inconclusive; . = no result given; ! = repeats disagree; [ ] = another dose, or the depositor's remark. A selection: hits, their analogues and other compounds. The true share with any hit is near 5.9%. The call rests on the fitted dose curve; in most records, active means well fitted curve in the direction sought with a large enough effect; inconclusive means small, poorly fitted or top-dose-only effect, or another doubt; inactive means no such curve, though single readings can be large; an effect the other way counts as inactive or inconclusive. Potency means the concentration at half of the fitted maximal effect.

SMILES	HepG2 tox	KB-V1 cytotox	ATXN2 expr inh	ATXN viability	KB-3-1 tox	TGFb inhibitor
Cc1nc(-c2ccc(F)cc2)c(CC(=O)N(C)CC(=O)Nc2ccc(Cl)c(C(F)(F)F)c2)s1	-82%	i	?	i	i	18µM*
Cc1c(Cl)cccc1-c1ccc(/C=C(\C#N)c2nc3ccccc3[nH]2)o1	7.9µM*	i	8%	.	i	6.3µM*
CCCOc1ccc(Br)cc1CSC(=N)N	-58%	i	?	i	8.2µM*	?
CC(C)(C)C(=O)Nc1ccc(N2CCN(C(=O)c3cccs3)CC2)cc1	-13%	i	.	i	i	-1%
Cc1ccc(OCCNC(=O)CNC(=O)Cc2cccc3ccccc23)cc1	-12%	i	.	.	i	6%
O=C(NC1CCCCC1)N1CCN(c2nc(-c3ccccc3)cs2)CC1	-24%	12µM*	?	?	i	?
C/C=C(\C)NNC(=O)Cc1ccc(OC)cc1	1%	i	.	.	i	0%
COc1cc2c(NC3CCN(C)CC3)nc(N3CCCN(C)CC3)nc2cc1OCCCN1CCCC1	-2%	i	.	.	?	-20%
Oc1ccc(Br)cc1C1C=C(c2ccc3c(c2)OCO3)NC(c2cccc(F)c2)N1 (centres undefined)	-103%	.	.	.	.	?
Cc1ccc(C(C(=O)NC2CCCC2)N(C(=O)Cc2cccs2)c2ccc(C)c(C)c2)o1 (centres undefined)	-52%	21µM*	-24%	i	i	?
COc1ccc(NC(=O)CSc2nc3ccccc3n2CC(=O)N2CCCC(C)C2)cc1 (centres undefined)	-10%	i	0%	?	i	0%
CCOc1ccccc1NC(=S)NC1CCCCC1	-15%	23µM*	8%	i	i	-5%
CSc1ncccc1C(=O)NCC1Cc2cc(-c3cnccn3)cc(Cl)c2O1 (centres undefined)	.	.	.	i	.	.
O=C(Nc1ccc(Oc2cccnc2)cc1)c1ccc([N+](=O)[O-])cc1	-26%	?	-26%[11.3 µM]	i	i	-7%
CN(C)S(=O)(=O)c1ccc(NC(=O)c2cc3ccccc3o2)cc1	-1%	21µM*	45%	i	i	19%
COc1ccc(C(=O)Oc2cccc(Nc3ncnc4ccccc34)c2)cc1OC	0%	18µM*	-16%	i	?	-2%
Cc1sccc1Br	.	.	5%	i	.	.
CC(=O)COc1ccc2c3c(c(=O)oc2c1)CCCC3	-2%	12µM*	38%	i	i	?
CCOC(=O)c1cnc(Nc2nc3ccccc3o2)nc1CN1CCN(C)CC1	-35%	13µM*	0%	i	?	?
Cc1oc(-c2ccc(Cl)cc2)nc1CN1CCC(C(=O)NCCCN2CCCC(C)C2)CC1 (centres undefined)	14µM*	i	?	?	?	?
CCN(Cc1ccccc1)C(=O)c1ccc2c(=O)n3c(nc2c1)CCC3	5%	10µM*	4%	i	i	-44%
C/C=C/C=C/C(=O)OC(C)C(=O)Nc1cc([N+](=O)[O-])ccc1OC (centres undefined)	0%	i	-4%	?	i	0%
CC1(Br)C(Sc2ccccc2[N+](=O)[O-])=Nc2ccccc21 (centres undefined)	.	?	-37%	?	?	.
COc1ccc2c(c1)c1c(c(=O)n(-c3ccccc3C)c(=O)n1CC(=O)N1CCCC1)n2C	2%	i	13%	i	i	?
O=C(CSc1nnc2scc(-c3ccccc3)n12)N1CCCc2ccccc21	-6%	i	3%	i	i	4%
SMILES	HepG2 tox	KB-V1 cytotox	ATXN2 expr inh	ATXN viability	KB-3-1 tox	TGFb inhibitor
Cc1ccc(S(=O)(=O)N[C@@H](CC(C)C)C(=O)NCc2ccco2)cc1	-16%	15µM*	-2%	i	i	?
CCN(CC)CCn1c(NCc2ccccn2)nc2ccccc21	6%	i	1%	i	i	40%
O=S(=O)(c1c(F)cccc1F)N(CCc1ccc(F)cc1)C[C@@H](O)COCc1ccccc1	-8%	i	0%	?	i	?
O=C(CSc1ncc2c(n1)-c1ccccc1N(Cc1ccc(Cl)cc1)S2(=O)=O)c1ccc(Cl)cc1	-46%	i	-2%	i	i	-24%
Cc1ccc(C2C=C(c3ccc(Cl)cc3)Nc3nc(NC(=O)c4ccco4)nn32)cc1 (centres undefined)	-24%	?	-18%	.	i	15%
Cc1ncnc2nc[nH]c12	-45%	10µM*	.	.	3.3µM*	?
O=C(Nc1cc(C(F)(F)F)ccc1N1CCCCC1)c1cccc([N+](=O)[O-])c1	-24%	16µM*	-15%	i	i	-9%
CN(CCO)C(=O)c1cn(C2CCN(Cc3c(F)cccc3Cl)CC2)nn1	.	.	.	i	.	.
CCc1nc(Sc2nc(C)cc(C)n2)c2oc3ccccc3c2n1	-4%	16µM*	17%	i	?	?
Cc1ccc(NC(=O)c2ccc(=O)n(CC(=O)Nc3cccc(C)c3)n2)cc1	2%	.	.	.	.	-1%
COc1ccc(C(CNC(=O)c2cccc([N+](=O)[O-])c2)N2CCOCC2)cc1 (centres undefined)	-27%	.	.	.	.	-16%
C/C(=N\NC(=O)c1ccccc1O)c1ccc(NC(=O)Cc2ccccc2)cc1	-76%	16µM*	17%	i	?	-17%
O=C(COc1ncnc2ccc(Br)cc12)Nc1ccc(N2CCOCC2)cc1	-1%	i	-4%	i	i	16%
COC1CCC2(C)C(=CCC3C4CC(O)CC4(C)CCC32)C1 (centres undefined)	7%	18µM*	-7%	i	i	-17%
O=C(Nc1ccc2nc(-c3cccnc3)[nH]c2c1)C12CC3CC(CC(C3)C1)C2	-23%	?	4%	?	11µM*	-13%
CC(=O)N1CCN(c2ccc(Oc3ccc([N+](=O)[O-])c(C(F)(F)F)c3)cc2)CC1	-6%	5.2µM*	?	i	?	-4%
CC(C)C[C@H](NC(=O)[C@@H](COC(C)(C)C)NC(=O)[C@H](Cc1ccc(O)cc1)NC(=O)[C@H](CO)NC(=O)[C@H](Cc1c[nH]c2ccccc12)NC(=O)[C@H](Cc1cnc[nH]1)NC(=O)[C@@H]1CCC(=O)N1)C(=O)N[C@@H](CCCN=C(N)N)C(=O)N1CCC[C@H]1C(=O)NNC(N)=O	.	.	.	i	.	.
COc1ccc(C)c2sc(NC(=O)c3ccc(S(=O)(=O)N(C)C)cc3)nc12	-21%	i	10%	i	i	-1%
Cc1ccccc1OC1(C)CCN(Cc2ccc(-c3ccccn3)cc2)C1 (centres undefined)	-51%	i	-12%	?	i	-30%
Fc1ccc(-c2nc3n(n2)Cc2ccccc2-3)cc1	8.9µM*	?	52%	i	?	?

Screening results deposited in PubChem BioAssay by National Center for Advancing Translational Sciences (NCATS).
